A short description of assay [1]: inhibitors of TNFa-induced NFkB p65 translocation, primary screen, imaging, HUVEC, MLSMR starter and 10KST1 sets (AID 438;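 active means inhibition above 20% together with a positive visual image hit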;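 further: compound added about 3h40 before a 20 min TNFalpha stimulation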;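 on inhibition: signal is the nuclear over cytoplasmic p65 intensity ratio per well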). As to conditions: HUVEC TNFa-induced p65 nuclear translocation; cell count: measured here: nuclei count (cytotoxicity indicator), at 2.08 µM; inhibition: at 2 µM, stronger effect = higher value, 0% TNFa-plus-vehicle, 100% no-TNFa wells.
The nature of assay [2]: reduction of polyQ htt aggregates in cells – imaging, exon1htt(103Q)mCFP cells, high-content imaging, primary screen (AID 483;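 active means visual image review flags a hit and inhibition of aggregation exceeds 20%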;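 further: compound exposure lasted 3 days before fixation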;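 on nuclei count: percent of the per-plate median nuclei count of sample wells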). The settings on record: exon1htt(103Q)mCFP cell line, aggregate imaging, at 2 µM; inhibition of aggregation: stronger effect = higher value; nuclei count: measured here: cell count, toxicity.
The nature of assay [3]: endothelial E-selectin expression blockers – imaging, HUVEC, immunofluorescence, MLSMR starter and 10KST1 sets, primary screen (AID 487;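 active means visually confirmed hit in the image check and inhibition above 20%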;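 on inhibition: signal is fraction of cell area covered by stained E-selectin grains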;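 on nuclei count: 100% = median nuclei count of all wells on the same plate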). The settings on record: HUVEC TNFalpha-induced E-selectin immunofluorescence imaging, at 2 µM; inhibition: stronger effect = higher value; nuclei count: measured here: cell number, toxicity.
A short description of assay [4]: Primary imaging screen for DUSP6 inhibitors that restore phospho-Erk in transfected HeLa cells, chemical complementation (AID 609;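 active means compounds giving at least 50% inhibition in the cell-based MKP-3 phosphatase rescue imaging test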;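 on inhibition: phospho-Erk level distribution per well compared with pooled transfected vehicle control wells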). As to conditions: HeLa MKP-3 transfected, phospho-Erk imaging KS statistic, at 10 µM, cells stimulated with TPA for 15 min.
The target of assay [5] is Dual specificity protein phosphatase 6 (Homo sapiens) (UniProt Q16828). The assay is described as above. As to conditions: HeLa MKP-3 transfected, phospho-Erk imaging KS statistic; at 10 µM; stronger effect = higher value; cells stimulated with TPA for 15 min.
In assay [6] the target is Voltage-gated potassium channel subunit beta-2 (Rattus norvegicus) (UniProt P62483). Description: inhibitors of rat Kvbeta2 reductase activity – biochemical, NADPH fluorescence, primary screen (AID 622;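 active means fluorescence slope higher than the sample average by over 3 SD, cut at about -0.22 in these data, passing the limit was not always enough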;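 further: slope of raw intensity against log time taken from 70 to 1610 s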). As to conditions: recombinant KvBeta, 4-cyanobenzaldehyde reduction, at 10 µM, stronger effect = higher value.
The target is the same in assay [7]. Description: enhancers of rat Kvbeta2 NADPH turnover – biochemical, NADPH fluorescence, primary screen (AID 623;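 active means NADPH fluorescence slope more negative than the mean of all samples by about 3 SD, 99.7% confidence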;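 further: fluorescence intensity change per second fitted from 20 to 320 s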). As to conditions: Recombinant KvBeta, NADPH fluorescence decrease slope, 10 min; at 10 µM; stronger effect = lower value.
The target of assay [8] is Alpha-2C adrenergic receptor (Homo sapiens) (UniProt P18825). The experiment in a line: compounds altering alpha2C-coupled GIRK flux – cell-based, HEK293 alpha2C/GIRK1/2, thallium flux, primary screen (AID 624;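 active means fluorescence slope after compound addition differing from the mean of all screened samples at 99.7% confidence, in either direction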;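 further: slope of fluorescence ratio to pre-addition baseline per second over 15 to 24 s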). As to conditions: thallium flux BTC fluorescence, at 10 µM, actives lie on both sides.
The target in assay [9] is Muscarinic acetylcholine receptor M4 (Homo sapiens) (UniProt P08173). Description: M4-linked GIRK flux change, two-sided – cell-based, HEK293 M4/GIRK, thallium flux, BTC-AM, M4 allosteric agonist project, primary screen (AID 625;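 active means fluorescence slope after compound addition differing from the mean of all tested samples at 99.7% confidence, mostly higher but some lower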;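 further: thallium influx through GIRK channels coupled to M4 in HEK293 cells with BTC-AM dye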). The settings on record: at 10 µM, actives lie on both sides.
Assay [10] is described as follows: inhibitors of larval lipid processing in zebrafish, primary screen, whole organism, PED6 fluorescence, gall bladder and intestine (AID 686).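 Further: larvae 5 to 7 days old with five fish per well; signal comes from phospholipase A2 cleavage of quenched PED6 carried via bile; overnight exposure to compound and PED6 before scoring.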 As to conditions: Zebrafish larvae PED6 lipid processing, fluorescence scoring; screened at 20 µM (by protocol).
Assay [11] in a line: loss of swimming-algae plug formation – whole organism, Chlamydomonas reinhardtii, WT vs cilia-less mutant, absorbance, 96-well, primary screen (AID 463189;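 active means inhibition at or above 50% relative to wild type and mutant plate controls; inactive means inhibition below 50%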;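 further: 0% = wild type cc124 cells in DMSO and 100% = ciliumless bld1 mutant cells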). The settings on record: Chlamydomonas reinhardtii gravitaxis, OD600 absorbance, 2 days; at 10 µM; stronger effect = higher value.
Assay [12] can be described thus: blockers of RIG-like receptor reporter activation – cell-based, Sendai virus stimulus, luciferase, 10K MLSCN set, TLR/RLR signaling modifier project, primary screen (AID 602276;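 active means inhibition at or above 50% at 10 µM; inactive means inhibition below 50%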;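 further: firefly luciferase from ISG56 promoter only with Renilla not read in this screen; 0% = Sendai virus plus DMSO and 100% = medium plus DMSO without virus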). As to conditions: HEK293 RL24 IRF3 luciferase reporter, at 10 µM, stronger effect = higher value.
A short description of assay [13]: TLR3 IRF3 reporter activation blockers – cell-based, poly I:C stimulus, luciferase, 10K MLSCN set, primary screen (AID 602277;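 active means inhibition of the reporter signal at or above 50%; inactive means inhibition below 50%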). The settings on record: HEK293-TLR3 RL24 IRF3 luciferase reporter, at 10 µM, stronger effect = higher value.
Setting [14] is: measured here: cell density z-score.
Where [15] appears, read: measured here: nuclear c-Myc green intensity z-score.
[16] abbreviates: measured here: nuclear pErk red intensity z-score, stronger effect = higher value.

We go through five compounds from PubChem BioAssay.

Activity calls are given as the source filed them.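 How the source made its calls, unless noted: active means a full or partial loss of lipid-probe fluorescence in the fish gall bladder, intestine or both, judged by eye; inactive means no fluorescence loss, or compound toxic to the fish.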

Chain of Dual specificity protein phosphatase 6 (Homo sapiens) (Q16828 whole entry, looked up): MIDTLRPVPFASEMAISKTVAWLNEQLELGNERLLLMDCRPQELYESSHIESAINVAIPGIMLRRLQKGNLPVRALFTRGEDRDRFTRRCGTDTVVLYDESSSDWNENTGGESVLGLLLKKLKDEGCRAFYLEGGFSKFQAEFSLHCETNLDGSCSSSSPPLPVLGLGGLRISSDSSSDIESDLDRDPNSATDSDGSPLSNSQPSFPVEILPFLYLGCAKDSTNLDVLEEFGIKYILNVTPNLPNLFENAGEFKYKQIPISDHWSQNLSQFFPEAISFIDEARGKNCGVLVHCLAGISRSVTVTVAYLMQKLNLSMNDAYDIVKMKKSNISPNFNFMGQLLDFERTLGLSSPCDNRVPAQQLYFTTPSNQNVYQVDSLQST
Chain of Alpha-2C adrenergic receptor (Homo sapiens) (P18825 whole entry, looked up): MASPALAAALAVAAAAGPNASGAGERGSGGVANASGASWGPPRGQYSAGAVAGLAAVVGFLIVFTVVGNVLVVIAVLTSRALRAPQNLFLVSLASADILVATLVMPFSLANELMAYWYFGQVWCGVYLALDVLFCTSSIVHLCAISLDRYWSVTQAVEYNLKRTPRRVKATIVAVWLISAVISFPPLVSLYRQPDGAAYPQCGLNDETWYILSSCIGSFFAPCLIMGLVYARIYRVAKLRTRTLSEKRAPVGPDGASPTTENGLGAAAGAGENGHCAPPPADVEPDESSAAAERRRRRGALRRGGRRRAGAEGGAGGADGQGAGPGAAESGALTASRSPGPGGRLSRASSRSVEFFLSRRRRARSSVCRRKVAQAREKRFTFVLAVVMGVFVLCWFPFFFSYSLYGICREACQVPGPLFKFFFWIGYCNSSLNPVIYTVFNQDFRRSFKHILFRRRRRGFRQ
Chain of Voltage-gated potassium channel subunit beta-2 (Rattus norvegicus) (P62483 whole entry, looked up): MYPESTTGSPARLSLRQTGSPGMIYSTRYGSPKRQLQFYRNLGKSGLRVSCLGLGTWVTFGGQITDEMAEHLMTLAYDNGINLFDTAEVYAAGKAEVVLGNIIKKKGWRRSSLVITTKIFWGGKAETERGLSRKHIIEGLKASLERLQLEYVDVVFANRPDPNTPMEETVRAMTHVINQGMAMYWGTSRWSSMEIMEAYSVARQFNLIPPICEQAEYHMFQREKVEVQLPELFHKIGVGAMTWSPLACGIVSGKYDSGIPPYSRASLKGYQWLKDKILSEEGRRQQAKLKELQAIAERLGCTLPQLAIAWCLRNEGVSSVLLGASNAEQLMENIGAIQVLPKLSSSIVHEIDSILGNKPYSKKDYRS
Chain of Muscarinic acetylcholine receptor M4 (Homo sapiens) (P08173 whole entry, looked up): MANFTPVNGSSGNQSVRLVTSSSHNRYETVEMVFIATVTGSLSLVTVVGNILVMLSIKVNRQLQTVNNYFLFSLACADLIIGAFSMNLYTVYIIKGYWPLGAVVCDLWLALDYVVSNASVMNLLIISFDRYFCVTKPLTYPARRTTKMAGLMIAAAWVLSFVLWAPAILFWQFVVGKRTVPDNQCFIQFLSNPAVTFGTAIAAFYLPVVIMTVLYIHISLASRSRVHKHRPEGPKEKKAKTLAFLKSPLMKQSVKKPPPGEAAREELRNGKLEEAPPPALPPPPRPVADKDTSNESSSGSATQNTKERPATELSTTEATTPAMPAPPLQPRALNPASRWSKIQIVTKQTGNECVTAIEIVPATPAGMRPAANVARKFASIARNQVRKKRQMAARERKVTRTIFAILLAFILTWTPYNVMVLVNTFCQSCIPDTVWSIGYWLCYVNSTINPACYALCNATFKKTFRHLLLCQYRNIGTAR

Consider `Cn1c(=O)c2c(nc(Oc3ccc4c(c3)OCO4)n2Cc2ccc(F)cc2)n(C)c1=O`, for which, in assay [1], the cell count was 691. For the same compound, the inhibition is -7.2% (inactive) in assay [1]; -27.6% (inactive) in [3]; 1.9e-07% (inactive) in assay [5]; -14.6% (inactive) in assay [11]; 20.6% (inactive) in assay [12]; 26.7% (inactive) in assay [13]. For the same compound, in [2], the inhibition of aggregation is 4.8% (inactive). The values for the nuclei count in assay [2] and in [3] were 108% and 90.8%, respectively. The z-score is -1.8 in [4] (setting [14]), -0.122 in assay [4] (setting [15]) and -1.44 in assay [4] (setting [16]). Also, the figures for the fluorescence slope in assay [6] and in [9] were -0.503 (inactive) and 0.00586 (inactive), respectively. In assay [7], the NADPH fluorescence slope is -2e-05 (inactive). For the same compound, in assay [8], the slope is 0.00727 (inactive). Moreover, the result in assay [10] was inactive.
For `CCSc1nnc(NC(=O)C(CC)(C(F)(F)F)C(F)(F)F)s1`, the cell count in assay [1] amounted to 702. The inhibition in [1] was 0.2% (inactive); in assay [3], -53.9% (inactive); in assay [5], -9.53% (inactive); in assay [11], 21.1% (inactive); in assay [12] it was -0.9% (inactive); in assay [13], -31.4% (inactive). Also, the inhibition of aggregation in [2] was -6.4% (inactive). Further, the nuclei count was determined as 106% in assay [2] and 124% in [3]. Further, the z-score was 0.12 in assay [4] (setting [14]), -0.276 in [4] (setting [15]) and 0.239 in assay [4] (setting [16]). The values for the fluorescence slope in assay [6] and in assay [9] were -0.447 (inactive) and 0.00559 (inactive), respectively. The NADPH fluorescence slope in assay [7] was -4.4e-05 (inactive). In assay [8], the slope was 0.00447 (inactive). Besides, the call in [10] was inactive.
Consider `CCCCc1nc(NCCN2CCOCC2)c(C#N)c2c1COC(C)(C)C2`, for which the cell count in assay [1] turned out to be 472. The inhibition in assay [1] is -7.6% (inactive); in assay [3], -75.1% (inactive); in assay [5], 3.42% (inactive); in [11] it was 98.1% (active); in assay [12], 15.9% (inactive); in assay [13], 10.1% (inactive). In addition, in [2], the inhibition of aggregation was -37.3% (inactive). Further, the nuclei count is 122% in assay [2] and 116% in [3]. The z-score is -1.08 in assay [4] (setting [14]), 2.36 in assay [4] (setting [15]) and -1.06 in assay [4] (setting [16]). Moreover, the fluorescence slope is -0.542 (inactive) in [6] and 0.00481 (inactive) in [9]. In assay [7], the NADPH fluorescence slope is 8.4e-06 (inactive). Further, the slope in assay [8] is 0.00518 (inactive). Also, the compound was classed as inactive in [10].
`CC(NC(=O)NCCCC(=O)O)(C(F)(F)F)C(F)(F)F`: the cell count in assay [1] came out at 582. In addition, the inhibition in assay [1] is -3.7% (inactive); in assay [3], -76% (inactive); in assay [5], -2.09% (inactive); in assay [11] it was 11.9% (inactive); in assay [12], 18.9% (inactive); in assay [13] it was 21.7% (inactive). The inhibition of aggregation in assay [2] is 8.7% (inactive). The values for the nuclei count in [2] and in assay [3] were 98.1% and 122%, respectively. Moreover, the z-score is -0.792 in assay [4] (setting [14]), -0.179 in assay [4] (setting [15]) and 1.85 in assay [4] (setting [16]). For the same compound, the fluorescence slope in assay [6] is -0.428 (inactive); in assay [9], 0.00478 (inactive). Also, in assay [7], the NADPH fluorescence slope is -1.9e-05 (inactive). Moreover, the slope in assay [8] was 0.00567 (inactive). In addition, the call in [10] was inactive.
On to `O=C(NCc1cccnc1)/C(=N\O)c1ccccc1`, for which the cell count in [1] worked out at 415. The inhibition is -4.8% (inactive) in assay [1]; -66.8% (inactive) in assay [3]; 5.95% (inactive) in assay [5]; -9.8% (inactive) in assay [11]; 6.94% (inactive) in assay [12]; 4.43% (inactive) in assay [13]. Besides, the inhibition of aggregation in assay [2] is -9.8% (inactive). The nuclei count in [2] is 100%; in [3], 97.2%. Moreover, the z-score in assay [4] (setting [14]) is 0.444; in assay [4] (setting [15]), 0.0712; in assay [4] (setting [16]), -0.943. Moreover, the fluorescence slope in assay [6] is -0.424 (inactive); in assay [9], 0.00494 (inactive). Moreover, in assay [7], the NADPH fluorescence slope is 1.4e-05 (inactive). Besides, in assay [8], the slope was 0.00513 (inactive). Besides, the call in assay [10] was inactive.
